In the supplement of paper PMC13380429:

Test system: Vero E6 infected with SARS-CoV-2
Assay: inhibition of SARS-CoV-2 cytopathic effect; higher = more antiviral protection, active = above 15
Details: 48 h

Measured: inhibition of SARS-CoV-2 cytopathic effect

COc1cc(/C=C/C(=O)N2CCN(CC(=O)N3CCCC3)CC2)cc(OC)c1OC [cinepazide]
inactive: 1 nM 5.93% | 8.33 nM 5.29% | 100 nM 8.11% | 833.33 nM -1.14% | 10000 nM 0.17%

CCc1nn(CCCN2CCN(c3cccc(Cl)c3)CC2)c(=O)n1CCOc1ccccc1 [nefazodone]
inactive: 1 nM -0.85% | 8.33 nM 0.31% | 100 nM -12.7% | 833.33 nM 0.6% | 10000 nM -2.21%

Cc1sc2c(c1C)C(c1ccc(Cl)cc1)=N[C@@H](CC(N)=O)c1nnc(C)n1-2
inactive: 1 nM -0.7% | 8.33 nM -0.88% | 100 nM 0.16% | 833.33 nM -4.22% | 10000 nM -9.8%

O=C1c2cccnc2OC[C@@H]2CCCN12
inactive: 1 nM 0.83% | 8.33 nM 1.33% | 100 nM 0.65% | 833.33 nM 0.64% | 10000 nM -2.21%

Cn1c(COc2ccc(CC3SC(=O)NC3=O)cc2)nc2ccccc2c1=O (stereo not given) [balaglitazone]
inactive: 1 nM -1.69% | 8.33 nM -0.56% | 100 nM -0.1% | 833.33 nM -2.45% | 10000 nM -7.04%

Cc1ccnc2c1NC(=O)c1cccnc1N2C1CC1 [nevirapine]
inactive: 1 nM -0.06% | 8.33 nM 2.22% | 100 nM 0.61% | 833.33 nM 0.25% | 10000 nM 0.49%

COc1cccc2c1C(=O)c1c(O)c3c(c(O)c1C2=O)C[C@@](O)(C(=O)CO)C[C@@H]3O[C@H]1C[C@H](N)[C@H](O[C@@H]2CCCCO2)[C@H](C)O1 [pirarubicin]
inactive: 1 nM -1.57% | 8.33 nM -0.32% | 100 nM -0.19% | 833.33 nM -1.24% | 10000 nM -2.07%

CC(=O)O[C@H]1C[C@H](O[C@H]2[C@@H](O)C[C@H](O[C@H]3[C@@H](O)C[C@H](O[C@H]4CC[C@@]5(C)[C@H](CC[C@@H]6[C@@H]5C[C@@H](O)[C@]5(C)[C@@H](C7=CC(=O)OC7)CC[C@]65O)C4)O[C@@H]3C)O[C@@H]2C)O[C@H](C)[C@H]1O[C@@H]1O[C@H](CO)[C@@H](O)[C@H](O)[C@H]1O [lanatoside-C]
inactive: 1 nM 0.4% | 8.33 nM -0.46% | 100 nM -8.78% | 833.33 nM -9.54% | 10000 nM -11.4%

C=CC(=O)Nc1ccc2ncnc(Nc3cccc(Br)c3)c2c1
inactive: 1 nM -0.46% | 8.33 nM -1.31% | 100 nM -13.7% | 833.33 nM -13.8% | 10000 nM -13.2%

COc1ccc(O)c(C(C)(C)C)c1.COc1ccc(O)cc1C(C)(C)C [butylated-hydroxyanisole]
inactive: 1 nM -2.13% | 8.33 nM -2.11% | 100 nM -2.79% | 833.33 nM 0.85% | 10000 nM -1.88%

CCOC(=O)[C@H]1O[C@@H]1C(=O)N[C@@H](CC(C)C)C(=O)NCCC(C)C [aloxistatin]
inactive: 1 nM 0.43% | 8.33 nM -1.01% | 100 nM 0.39% | 833.33 nM -0.54% | 10000 nM 11.2%

CNC(=O)c1ccccc1Nc1cc(Nc2ccc(N3CCOCC3)cc2OC)ncc1C(F)(F)F
inactive: 1 nM 0.1% | 8.33 nM -1.1% | 100 nM -2.99% | 833.33 nM -4.38% | 10000 nM -3.64%

CC1=C(C(=O)Nc2cc3cn[nH]c3cc2F)C(c2ccc(C(F)(F)F)cc2)CC(=O)N1 (stereo not given)
inactive: 1 nM 1.8% | 8.33 nM -1.07% | 100 nM 1.5% | 833.33 nM -0.29% | 10000 nM -5.1%

C=CCc1cccc(/C=N/NC(=O)CN2CCN(Cc3ccccc3)CC2)c1O
inactive: 1 nM 0.07% | 8.33 nM 0.95% | 100 nM 4.72% | 833.33 nM 0.65% | 10000 nM -2.23%

COc1ccc2nc3cc(Cl)ccc3c(Nc3cc(CN4CCCC4)c(O)c(CN4CCCC4)c3)c2n1 [pyronaridine]
inactive: 1 nM 3.08% | 8.33 nM 4.56% | 100 nM 8.6% | 833.33 nM 3.79% | 10000 nM -18.6%
